Experimental findings from publication doi:10.1101/2024.03.05.583629 are described below.

Sequence of pT7_6His-AlfaTag-HOXD13 (P35453 263-343): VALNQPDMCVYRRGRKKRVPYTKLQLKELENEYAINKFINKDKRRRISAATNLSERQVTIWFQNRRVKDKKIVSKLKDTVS

The test has as its target pT7_6His-AlfaTag-HOXD13 (human, UniProt P35453 263-343). The test is described as follows: PADIT-seq. The conditions noted are these: dsDNA, one strand shown.
In the case of “CTCGAGGATATCAAGATCTGGCCTCGGCATTTTAGCCGGAACCTCTAGCTAGCCGACTCACTATAGGGATAATCGCCCTGAGCAAAGACC”, the binding signal is -0.535 ± 0.111 log2FC.

For “CTCGAGGATATCAAGATCTGGCCTCGGCCTTTTATTAGGAACCTCTAGCTAGCCGACTCACTATAGGGATAATCGCCCTGAGCAAAGACC”, the binding signal was 3.32 ± 0.0849 log2FC.

On to “CTCGAGGATATCAAGATCTGGCCTCGGCAAGATAAAAGGAACCTCTAGCTAGCCGACTCACTATAGGGATAATCGCCCTGAGCAAAGACC”, for which the binding signal was determined as 0.282 ± 0.0917 log2FC.

For “CTCGAGGATATCAAGATCTGGCCTCGGCGGGCTAAAAGGAACCTCTAGCTAGCCGACTCACTATAGGGATAATCGCCCTGAGCAAAGACC”, the binding signal is -0.851 ± 0.105 log2FC.

As to “CTCGAGGATATCAAGATCTGGCCTCGGCCTACTAAAAGGAACCTCTAGCTAGCCGACTCACTATAGGGATAATCGCCCTGAGCAAAGACC”, the binding signal is 1.25 ± 0.0954 log2FC.

For “CTCGAGGATATCAAGATCTGGCCTCGGCCTTTTAGGCGGAACCTCTAGCTAGCCGACTCACTATAGGGATAATCGCCCTGAGCAAAGACC”, the binding signal is -0.31 ± 0.108 log2FC.

With “CTCGAGGATATCAAGATCTGGCCTCGGCGTTTTAGGAGGAACCTCTAGCTAGCCGACTCACTATAGGGATAATCGCCCTGAGCAAAGACC”, the binding signal was found to be 1.64 ± 0.105 log2FC.

On to “CTCGAGGATATCAAGATCTGGCCTCGGCATTTTATAGGGAACCTCTAGCTAGCCGACTCACTATAGGGATAATCGCCCTGAGCAAAGACC”, for which the binding signal came to 3.25 ± 0.0782 log2FC.

“CTCGAGGATATCAAGATCTGGCCTCGGCCGAATAAAAGGAACCTCTAGCTAGCCGACTCACTATAGGGATAATCGCCCTGAGCAAAGACC” had a binding signal of 1.27 ± 0.0923 log2FC.

As to “CTCGAGGATATCAAGATCTGGCCTCGGCGTTTTAACCGGAACCTCTAGCTAGCCGACTCACTATAGGGATAATCGCCCTGAGCAAAGACC”, the binding signal was -0.0101 ± 0.0939 log2FC.

For the sequence “CTCGAGGATATCAAGATCTGGCCTCGGCCGATTAAAAGGAACCTCTAGCTAGCCGACTCACTATAGGGATAATCGCCCTGAGCAAAGACC”, the binding signal was found to be 1.2 ± 0.104 log2FC.

Regarding “CTCGAGGATATCAAGATCTGGCCTCGGCATTTTAAATGGAACCTCTAGCTAGCCGACTCACTATAGGGATAATCGCCCTGAGCAAAGACC”, the binding signal was 1.82 ± 0.0848 log2FC.

The sequence “CTCGAGGATATCAAGATCTGGCCTCGGCCTGCTAAAAGGAACCTCTAGCTAGCCGACTCACTATAGGGATAATCGCCCTGAGCAAAGACC” yielded a binding signal of 0.179 ± 0.113 log2FC.

In the case of “CTCGAGGATATCAAGATCTGGCCTCGGCGTTTTACTGGGAACCTCTAGCTAGCCGACTCACTATAGGGATAATCGCCCTGAGCAAAGACC”, the binding signal stood at 2.76 ± 0.0911 log2FC.

The sequence “CTCGAGGATATCAAGATCTGGCCTCGGCTACTTAAAAGGAACCTCTAGCTAGCCGACTCACTATAGGGATAATCGCCCTGAGCAAAGACC” yielded a binding signal of 0.982 ± 0.0923 log2FC.

As to “CTCGAGGATATCAAGATCTGGCCTCGGCAGTCCACGCGGAACCTCTAGCTAGCCGACTCACTATAGGGATAATCGCCCTGAGCAAAGACC”, the binding signal is -0.993 ± 0.114 log2FC.

“CTCGAGGATATCAAGATCTGGCCTCGGCCCCGTAAAAGGAACCTCTAGCTAGCCGACTCACTATAGGGATAATCGCCCTGAGCAAAGACC” registered a binding signal of 2.52 ± 0.0899 log2FC.

As to “CTCGAGGATATCAAGATCTGGCCTCGGCTGAGTAAAAGGAACCTCTAGCTAGCCGACTCACTATAGGGATAATCGCCCTGAGCAAAGACC”, the binding signal came out at 0.229 ± 0.0993 log2FC.

“CTCGAGGATATCAAGATCTGGCCTCGGCCTTTTACAGGGAACCTCTAGCTAGCCGACTCACTATAGGGATAATCGCCCTGAGCAAAGACC”: the binding signal is 2.83 ± 0.0828 log2FC.

On to “CTCGAGGATATCAAGATCTGGCCTCGGCATTCTAAAAGGAACCTCTAGCTAGCCGACTCACTATAGGGATAATCGCCCTGAGCAAAGACC”, for which the binding signal is -0.358 ± 0.0968 log2FC.

Turning to “CTCGAGGATATCAAGATCTGGCCTCGGCTCAGTAAAAGGAACCTCTAGCTAGCCGACTCACTATAGGGATAATCGCCCTGAGCAAAGACC”, the binding signal was determined as 1.56 ± 0.0915 log2FC.

On to “CTCGAGGATATCAAGATCTGGCCTCGGCTTTTTATCAGGAACCTCTAGCTAGCCGACTCACTATAGGGATAATCGCCCTGAGCAAAGACC”, for which the binding signal is 2.36 ± 0.0842 log2FC.

“CTCGAGGATATCAAGATCTGGCCTCGGCAAAGTAAAAGGAACCTCTAGCTAGCCGACTCACTATAGGGATAATCGCCCTGAGCAAAGACC” had a binding signal of 0.197 ± 0.0829 log2FC.

With “CTCGAGGATATCAAGATCTGGCCTCGGCTCTCCACGCGGAACCTCTAGCTAGCCGACTCACTATAGGGATAATCGCCCTGAGCAAAGACC”, the binding signal was -0.925 ± 0.119 log2FC.

“CTCGAGGATATCAAGATCTGGCCTCGGCTTTTTATGGGGAACCTCTAGCTAGCCGACTCACTATAGGGATAATCGCCCTGAGCAAAGACC” yielded a binding signal of 3.53 ± 0.0874 log2FC.

Sequence “CTCGAGGATATCAAGATCTGGCCTCGGCTCTCTAAAAGGAACCTCTAGCTAGCCGACTCACTATAGGGATAATCGCCCTGAGCAAAGACC” displayed a binding signal of 0.412 ± 0.105 log2FC.
